Test results as given in PubChem BioAssay AID1004 (SRMLSC, 2008).
A number with no mark means an inactive call. The source made the active and inactive calls.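 Rule for the calls: active = viability at 10 µM of 29.74% or lower, 3 SD below the compound median; inactive = the rest.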

Experiment: viability of HCT116 lacking mutant beta-catenin – cell-based, DP diverse set, validation, pilot screen (AID 1004)
Conditions: HCT116 (mutant beta-catenin deleted) viability, CellTiter-Glo, 60 h; at 10 µM; stronger effect = lower value

For `CCCC[C@@H](C=O)NC(=O)[C@H](CC(C)C)NC(=O)[C@H](CC(C)C)NC(C)=O`, the viability was 8.45% (active).
For `Cc1cc2c(C(C)C)c(O)c(O)c(C=O)c2c(O)c1-c1c(C)cc2c(C(C)C)c(O)c(O)c(C=O)c2c1O`, the viability was 28.5% (active).

In order of falling viability:
1. COc1ccc(/C=C/c2cc(OC)cc(=O)o2)cc1  103%
2. CC1(C)[C@@H](O[C@H]2O[C@H](C(=O)O)[C@@H](O)[C@H](O)[C@H]2O[C@@H]2O[C@H](C(=O)O)[C@@H](O)[C@H](O)[C@H]2O)CC[C@]2(C)[C@H]3C(=O)C=C4[C@@H]5C[C@@](C)(C(=O)O)CC[C@]5(C)CC[C@@]4(C)[C@]3(C)CC[C@@H]12  101%
3. CC(C)CC(=O)N[C@H](C(=O)N[C@H](C(=O)N[C@@H](CC(C)C)[C@@H](O)CC(=O)N[C@@H](C)C(=O)N[C@@H](CC(C)C)[C@@H](O)CC(=O)O)C(C)C)C(C)C  100%
4. Cn1c(=O)c2[nH]cnc2n(C)c1=O  100%
5. COc1ccc(C2CNC(=O)C2)cc1OC1CCCC1 (stereo not drawn)  99.4%
6. O=C(c1ccccc1)c1ccccc1  97.8%
7. CC1=C(/C=C/C(C)=C/C=C/C(C)=C/C(=O)O)C(C)(C)CCC1  96.5%
8. NCCNS(=O)(=O)c1cccc2c(Cl)cccc12  95.7%
9. O=c1[nH]c(=O)n(C2CCCO2)cc1F (stereo not drawn)  94.9%
10. Cc1ccc2c(c1)C(=O)C1(O)CCN(c3ccccc3)C1=N2 (stereo not drawn)  91%
11. COC(=O)Nc1nc2ccc(C(=O)c3cccs3)cc2[nH]1  38.8%
